In PubChem BioAssay (NCI) one finds growth data, which are given here for 13 compounds.

Some test systems named below: SK-MEL-2 melanoma; EKVX NSCLC; SN12C renal; UO-31 renal; TK-10 renal; ACHN renal; A498 renal; CCRF-CEM leukemia; MOLT-4 leukemia; SR leukemia.
Common to all, as to assay: NCI-60 one-dose screen, 48 h (100 = growth as untreated, 0 = no growth, -100 = all killed)
Holding throughout (settings): 10 µM unless noted

This is part of a sample that, as a whole, favours compounds with a hit. Of some 83,000 tested, about 20% had one in any assay.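 Assay: single dose, 48 h. Readout: percent growth (0 = no net growth; negative = cell death). Active: <10.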 Unmarked numbers belong to inactive results. Active and inactive are the calls of the source.

As for `CCc1n(Cc2ccc3ccccc3c2)c2ccccc2[n+]1Cc1ccc2ccccc2c1`, the growth with SK-MEL-2 melanoma was 71.6%; in the experiment on EKVX NSCLC it was 76.7%; with SN12C renal, 65.2%; in the experiment with UO-31 renal, 87.2%; in the experiment with TK-10 renal, 75.5%; in the experiment on ACHN renal, 96.5%. In addition, the growth in the experiment with A498 renal was 87.6%; in the experiment with CCRF-CEM leukemia, 63.5%; in the experiment on MOLT-4 leukemia, 73.4%; in the experiment on SR leukemia, 28.4%.

Consider `N#Cc1c(NC(=O)c2cccs2)[n+]([O-])c2cc(C(F)(F)F)ccc2[n+]1[O-]`, for which the growth in the experiment with SK-MEL-2 melanoma is 55.8%; with EKVX NSCLC, 87.1%; with SN12C renal, 108%; in the experiment on UO-31 renal, 80.5%; in the experiment on TK-10 renal, 104%; with ACHN renal it was 102%. In addition, the growth in the experiment with A498 renal was 123%; in the experiment with CCRF-CEM leukemia it was 94.7%; with MOLT-4 leukemia, 75.9%; with SR leukemia, 79.8%.

In the case of `CCOC(=O)c1ccc(Nc2ncnc3ccc(NC(=O)c4ccccc4)cc23)cc1`, the growth in the experiment with SK-MEL-2 melanoma is 86.6%; in the experiment with EKVX NSCLC, 80.3%; with SN12C renal it was 102%; with UO-31 renal it was 72.6%; in the experiment on TK-10 renal, 65.4%; in the experiment on ACHN renal, 93.5%. Further, the growth with A498 renal was 106%; with CCRF-CEM leukemia, 91.2%; in the experiment on MOLT-4 leukemia, 63.8%; in the experiment on SR leukemia, 73.8%.

As for `CC(=O)c1ccc(NC(=O)CSc2nnc(-c3cc(-c4ccc(C)cc4)nc4ccccc34)o2)cc1`, the growth in the experiment on SK-MEL-2 melanoma was 81.5%; with EKVX NSCLC, 78.3%; in the experiment on SN12C renal, 20%; in the experiment on UO-31 renal, 11.5%; with TK-10 renal it was 43%; in the experiment with ACHN renal, 63.6%. Moreover, the growth in the experiment on A498 renal was 70.5%; with CCRF-CEM leukemia, 53.6%; with MOLT-4 leukemia, 43.5%; in the experiment with SR leukemia, -12.5% (active).

As to `Fc1ccc(N/N=C/c2ccc(-n3cccn3)cc2)cc1`, the growth in the experiment on SK-MEL-2 melanoma is 103%; in the experiment on EKVX NSCLC it was 81.3%; with SN12C renal, 108%; in the experiment with UO-31 renal it was 80.4%; in the experiment on TK-10 renal, 111%; with ACHN renal, 91.7%. Further, the growth with A498 renal is 119%; in the experiment with CCRF-CEM leukemia, 89.5%; with MOLT-4 leukemia it was 89%; in the experiment with SR leukemia, 64.1%.

Regarding `CC(=O)Nc1nc2c(c(N)c1C#N)C(c1cccc(Cl)c1)C1=C(CCCC1=O)N2c1sc2c(c1C#N)CCCC2` (stereo not given), the growth in the experiment with SK-MEL-2 melanoma was 55.5%; with EKVX NSCLC, 35.9%; in the experiment on SN12C renal it was 52.3%; in the experiment on UO-31 renal it was 37.1%; in the experiment with TK-10 renal, 44.5%; in the experiment on ACHN renal, 53.3%. The growth was 62.4% with A498 renal, 50.4% in the experiment on CCRF-CEM leukemia, 12.6% in the experiment with MOLT-4 leukemia and 26% in the experiment on SR leukemia.

As to `COc1ccc2nc3nc4ccc[nH]c4cc3c2c1`, the growth in the experiment on SK-MEL-2 melanoma is 108%; in the experiment with EKVX NSCLC, 67.6%; with SN12C renal, 89.7%; in the experiment with UO-31 renal, 61.5%; in the experiment on TK-10 renal, 82.2%; in the experiment with ACHN renal, 76%. The growth is 94.4% in the experiment on A498 renal, 97.5% in the experiment on CCRF-CEM leukemia, 93.6% with MOLT-4 leukemia and 43.6% in the experiment with SR leukemia.

For `C#Cc1ccccc1NC(=O)c1sc2nc3c(cc2c1N)CCCCCC3`, the growth was 85.4% with SK-MEL-2 melanoma; 69.5% in the experiment on EKVX NSCLC; 58.5% in the experiment on SN12C renal; 50.1% with UO-31 renal; 63.2% in the experiment with TK-10 renal; 31.1% with ACHN renal. Further, the growth is 68.5% in the experiment with A498 renal, 60.7% with CCRF-CEM leukemia, 67.1% with MOLT-4 leukemia and 12.3% with SR leukemia.

For the compound `Cc1c(Cl)cccc1NC(=O)c1sc2nc3c(cc2c1N)CCCCCC3`, the growth in the experiment on SK-MEL-2 melanoma was 11.8%; in the experiment on EKVX NSCLC, 39.8%; in the experiment with SN12C renal, 42.4%; in the experiment on UO-31 renal, 55.4%; in the experiment on TK-10 renal, 44.9%; in the experiment with ACHN renal it was 41.8%. In addition, the growth with A498 renal was -9.95% (active); in the experiment on CCRF-CEM leukemia, 10.9%; in the experiment with MOLT-4 leukemia it was 17.3%; with SR leukemia it was 16%.

As for `O=C(N/N=C/C[C@@H]1[C@@H](/C=C/[C@@H](O)COc2cccc(Cl)c2)[C@H](O)C[C@@H]1O)c1ccncc1`, the growth is 102% with SK-MEL-2 melanoma; 98.4% in the experiment on EKVX NSCLC; 102% in the experiment on SN12C renal; 89.5% in the experiment on UO-31 renal; 73.2% in the experiment with TK-10 renal; 101% with ACHN renal. In addition, the growth is 97.9% in the experiment with A498 renal, 98% in the experiment with CCRF-CEM leukemia, 83.7% in the experiment with MOLT-4 leukemia and 92.3% in the experiment with SR leukemia.

As to `CCCn1c2cc(OCc3cn(-c4ccc(Br)cc4)nn3)ccc2c2ccnc(C)c21`, the growth is 70.6% with SK-MEL-2 melanoma; 82.7% in the experiment with EKVX NSCLC; 17.5% with SN12C renal; 23.4% in the experiment on UO-31 renal; 85.9% in the experiment on TK-10 renal; 17.4% with ACHN renal. Besides, the growth is 77.8% in the experiment with A498 renal, 13.1% with CCRF-CEM leukemia, 45.6% with MOLT-4 leukemia and -15.2% (active) in the experiment with SR leukemia.

Regarding `CCOC(=O)c1c(C)nc2c(c1N)CC(=O)N2CCc1ccccc1`, the growth is 39.2% in the experiment on SK-MEL-2 melanoma; 55.9% in the experiment with EKVX NSCLC; 24.3% in the experiment with SN12C renal; 36.6% with UO-31 renal; -3.79% (active) with TK-10 renal; 34.2% with ACHN renal. The growth in the experiment with A498 renal is 11.9%; in the experiment with CCRF-CEM leukemia it was 9.62% (active); in the experiment with MOLT-4 leukemia, 18.6%; with SR leukemia, 3.16% (active).

As for `CCN1CCC[C@H]1c1cc(O)c2c(c1OC)C[C@H]1C[C@H]3[C@H](N)C(=O)C(C(N)=O)=C(O)[C@@]3(O)C(=O)C1=C2O`, the growth with SK-MEL-2 melanoma is -43.9% (active); with EKVX NSCLC, -8.34% (active); in the experiment with SN12C renal it was -3.68% (active); with UO-31 renal it was -5.6% (active); with TK-10 renal, -8.12% (active); with ACHN renal, -2.88% (active). Further, the growth was -14.7% (active) in the experiment with A498 renal, 1.43% (active) with CCRF-CEM leukemia, -16.8% (active) in the experiment on MOLT-4 leukemia and -18.8% (active) in the experiment on SR leukemia.
